tim23-1 inh: inhibits growth of tim23-1 mutant yeast; S. cerevisiae tim23-1 growth, BacTiter-Glo luminescence, 24 h; inhibition, % at 20 µM; actives 1.3% (n = 330,000);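 active = growth inhibition of the mutant yeast at or above 50%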;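 note: temperature-sensitive mutant grown at 25 °C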
Mdm2 MdmX PPI: inhibitors of human Mdm2/MdmX interaction; AID 485346; actives 3% (n = 330,000); O15151+Q00987; inhibition, % at 8 µM; SaOS-2 split-luciferase Mdm2/MdmX complementation, luminescence;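 active = inhibition of at least 50% at 8 µM in the primary screen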
Target sequence (O15151 whole entry, looked up): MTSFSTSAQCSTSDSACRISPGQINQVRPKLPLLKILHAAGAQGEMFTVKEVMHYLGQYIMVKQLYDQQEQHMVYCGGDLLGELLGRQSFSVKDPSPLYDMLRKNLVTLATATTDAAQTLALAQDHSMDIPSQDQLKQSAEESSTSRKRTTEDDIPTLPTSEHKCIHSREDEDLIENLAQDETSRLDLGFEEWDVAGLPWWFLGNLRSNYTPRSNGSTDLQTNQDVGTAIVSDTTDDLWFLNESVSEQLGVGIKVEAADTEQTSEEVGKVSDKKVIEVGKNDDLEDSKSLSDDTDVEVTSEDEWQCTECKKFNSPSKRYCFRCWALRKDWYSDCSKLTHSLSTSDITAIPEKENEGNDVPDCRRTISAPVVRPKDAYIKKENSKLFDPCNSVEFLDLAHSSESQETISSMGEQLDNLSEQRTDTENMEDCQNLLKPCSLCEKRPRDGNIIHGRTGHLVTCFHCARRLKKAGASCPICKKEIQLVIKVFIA
Target sequence (Q00987 whole entry, looked up): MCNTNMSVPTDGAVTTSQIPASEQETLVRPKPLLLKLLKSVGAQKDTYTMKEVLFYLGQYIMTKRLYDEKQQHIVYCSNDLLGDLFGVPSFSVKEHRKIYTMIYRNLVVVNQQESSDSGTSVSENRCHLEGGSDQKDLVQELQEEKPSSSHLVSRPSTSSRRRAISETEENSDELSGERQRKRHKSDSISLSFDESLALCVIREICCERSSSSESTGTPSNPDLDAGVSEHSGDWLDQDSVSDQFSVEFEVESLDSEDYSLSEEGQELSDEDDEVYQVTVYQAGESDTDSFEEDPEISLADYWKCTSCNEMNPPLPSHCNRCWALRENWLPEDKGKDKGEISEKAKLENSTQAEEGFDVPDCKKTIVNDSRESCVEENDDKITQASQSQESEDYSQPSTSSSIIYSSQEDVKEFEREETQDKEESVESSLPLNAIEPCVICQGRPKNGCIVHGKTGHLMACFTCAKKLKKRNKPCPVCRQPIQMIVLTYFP
tim10-1 inh: tim10-1 yeast growth inhibition; S. cerevisiae tim10-1 ts strain growth, BacTiter-Glo, 24 h; actives 2.2% (n = 330,000); inhibition, % at 20 µM;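 active = inhibition of at least 40%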;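 note: mutant grown at 25 °C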
MPTP inh: blocks calcium-induced mitochondrial swelling. isolated mouse mitochondria, Ca2+ swelling absorbance, 30 min. inhibition, % at 10 µM. actives 1.4% (n = 360,000);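 active = inhibition of 50% or more, scaled per plate between neutral and stimulator controls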
TIM10 inh: growth inhibitors of TIM10 yeast strain; S. cerevisiae TIM10 strain growth, BacTiter-Glo luminescence, 24 h; inhibition, % at 10 µM; actives 1.4% (n = 330,000); AID 463195;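 active = inhibition of 40% or more at the single tested concentration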;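 note: wild-type TIM10 isogenic control strain grown at permissive 25 °C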
Mdm2 MdmX conf: human Mdm2/MdmX binding inhibition, confirmed. shares compounds with Mdm2 MdmX PPI. luminescent assay. inhibition, % at 8 µM. actives 55% (n = 10,000). AID 489028; in the data active = inhibition above about 40%
Full FLuc ctr: inhibits full-length luciferase, flagging false Mdm2/MdmX hits. SaOS-2 full-length luciferase counterscreen, luminescence. shares compounds with Mdm2 MdmX PPI. inhibition, % at 8 µM. actives 77% (n = 6,200);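 active = mean inhibition at 8 µM reaching about 37%, which flags the compound as non-specific, limit read from the data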;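 note: p53-null SaOS-2 cells with luciferase driven by a doxycycline-inducible promoter; compound on cells about two nights before reading with doxycycline added after day one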
A number is an active result; - = inactive; . = no result shown. The list is not random: actives were taken first. Their share in the collection is about 6.3%.

SMILES	tim23-1 inh	Mdm2 MdmX PPI	tim10-1 inh	MPTP inh	TIM10 inh	Mdm2 MdmX conf	Full FLuc ctr
CC(=O)O[C@H]1[C@@H](O)[C@H](O)[C@H](Oc2c(O)c(C)c3c4c2[C@@H](C)CC[C@@H]4[C@@H](C)C[C@H]3C=C(C)C)O[C@H]1C	-	90	-	-	-	-	.
C#CCN(CC(=O)OCC)S(=O)(=O)CCNC1CC1	.	.	.	-	.	.	.
CCn1c2ccccc2c2cc(Nc3cc(C)nc4ncnn34)ccc21	-	83	-	-	-	72	109
CN1CCN(c2ccc(NC(=O)c3ccc(-c4cccc([N+](=O)[O-])c4)o3)cc2)CC1	-	-	-	-	-	.	.
CCc1nnc(NC(=O)CSc2nnc(-c3ccccc3O)o2)s1	-	-	-	-	-	.	.
COc1ccc(C(C#N)CC(=O)c2ccc(OCc3ccccc3)c(OC)c2)cc1OC (centres undefined)	.	.	.	-	.	.	.
O=C(CCCC(=O)Nc1cccc(Br)c1)N/N=C/c1cc([N+](=O)[O-])ccc1O	-	74	-	-	-	-	.
Cc1ccc(Nc2c(N)c(=O)oc3ccccc23)cc1	-	58	-	-	-	-	.
COc1ccc(-c2nc3cnccn3c2Nc2ccc3c(c2)OCO3)cc1	-	53	-	-	-	-	.
O=C(Nc1ccc(Cl)cc1)c1ccc2sc([C@@H]3O[C@H](CO)[C@@H](O)[C@H]3O)nc2c1	.	.	.	-	.	.	.
COc1ccc(-c2cc(=O)oc3c(C)c(OCC(=O)Nc4cccnc4)ccc23)cc1	-	51	-	-	-	-	.
O=C1CCC2c3[nH]c4ccccc4c3CCN12 (centres undefined)	.	.	.	-	.	.	.
COc1ccc2cc3c(N)nn(C(=O)c4ccc(Cl)c([N+](=O)[O-])c4)c3nc2c1	-	83	-	-	-	88	57
C#CCOCCOCCOCCNc1nc(N2CCN(C(=O)Cn3cc(CC(C)O)nn3)CC2)nc(N2CCN(C(=O)[C@H](C)n3cc(CCC(=O)O)nn3)CC2)n1 (some centres undefined)	.	.	.	-	.	.	.
O=C(Cc1csc(Nc2nc(=S)[nH]c3ccccc23)n1)NCCCN1CCN(c2ccccc2F)CC1	-	98	-	-	-	-	.
O=C(/C=C\c1cn(-c2ccccc2)nc1-c1ccccc1)Nc1nccs1	-	84.4	-	-	-	80.8	-
Cc1nn(-c2ccccn2)c2nc(-c3cccs3)cc(C(=O)NCc3ccco3)c12	-	-	-	-	-	.	.
Cc1ccc(CNC(=O)c2ccc(N3CCC4(CC3)CC(c3ccccc3)=NO4)c(N)c2)cc1	-	55	-	-	-	-	.
Cc1cc(C)nc(/N=C(\N)Nc2ccc(-c3ccccc3)cc2)n1	-	52	-	-	-	-	.
C#CCn1c2ccccc2c(=O)n1CCOc1ccccc1OC	.	.	.	-	.	.	.
COc1ccc(OCc2n(CC(=O)OC3CC(C)CCC3C(C)C)c3ccccc3[n+]2C)cc1 (centres undefined)	-	94.3	-	-	-	97.2	58.6
O=C(Nc1ccc(Nc2ccncc2)cc1)c1ccc([N+](=O)[O-])cc1	-	100.3	-	-	-	-	-
O=C(CCCCCCC(=O)Nc1ccccc1)NO	-	50	-	.	-	-	.
O=C(Nc1ccc(Cl)cc1)c1csc([C@@H]2C[C@H](O)[C@@H](CO)O2)n1	.	.	.	-	.	.	.
O=C(COc1ccc(-n2cnnn2)cc1)Nc1cc(Cl)cc(Cl)c1	-	67	-	-	-	-	.
SMILES	tim23-1 inh	Mdm2 MdmX PPI	tim10-1 inh	MPTP inh	TIM10 inh	Mdm2 MdmX conf	Full FLuc ctr
CC1CCN(S(=O)(=O)c2ccc3c(c2)C(Cl)(Cl)C(=O)N3)CC1	.	.	.	-	.	.	.
C=CCn1c(=O)c2ccccc2n2c(Sc3nnnn3-c3ccccc3)nnc12	-	53	-	-	-	-	.
N=c1ccn2c(n1)O[C@H]1[C@H](O)[C@@H](CO)O[C@H]12	-	61	-	-	-	64	46
COc1ccccc1N1CCN(CCCn2c(=S)[nH]c3ccccc3c2=O)CC1	-	-	-	-	-	.	.
CC(C)C[C@@H](C(=O)NC1CCN(Cc2ccccc2)CC1)N1C(=O)N2CCc3c([nH]c4ccccc34)[C@@]2(C)C1=O	-	60	-	-	-	46	58
C/C(=N/NC(=O)c1nnn(-c2nonc2N)c1COc1ccccc1)c1ccc(O)cc1	-	75	-	-	-	-	.
CCOC(=O)c1c(C)n(C)c2ccc(O)c(CN(C)C)c12	-	-	-	-	-	.	.
CCOC(=O)C1=CCN(S(=O)(=O)c2ccccc2[N+](=O)[O-])C1c1ccc(C)cc1 (centres undefined)	.	.	.	-	.	.	.
Oc1c(CN2CCCCC2)cc(Br)c2cccnc12	-	77	-	-	-	75	36
CCC1CSC(Nc2ccc(C(=O)/C=C/c3ccc(OC)c(OC)c3)cc2)=N1 (centres undefined)	-	-	-	-	-	.	.
O=C(NCCc1ccccc1)c1ccc2c(c1)OCO2	-	66	-	-	-	57	52
Cc1ccccc1CSc1nc2[nH]ncc2c(=O)[nH]1	-	-	-	-	-	.	.
COc1ccc(NC(=O)/C=C/c2cccc(C(F)(F)F)c2)cn1	-	-	-	-	-	.	.
CCNc1nc(NC(C)C)nc(Oc2ccc(OCCOc3ccc(C)cc3)nn2)n1	-	52	-	-	-	-	.
Cc1cc(C(=O)Oc2cccnc2)ccc1[N+](=O)[O-]	-	-	-	-	-	.	.
Nc1ccc(C(=O)OCc2nc3cc4ccccc4cc3[nH]2)cc1	-	74	-	-	-	82	-
COc1ccc(CCn2c(=N)c(C(=O)NC3CCCC3)cc3c(=O)n4ccccc4nc32)cc1	-	51.6	-	-	-	-	.
Cn1c(=O)c(C(=O)Nc2ccccc2S(N)(=O)=O)c(O)c2ccccc21	-	-	-	-	-	.	.
Cc1sc2nc(C3CCCCC3)nc(SCC(=O)N3CC(=O)Nc4ccccc43)c2c1C	-	55.7	-	-	-	-	.
Cc1ccc2c(c1)c1c(n2CC(O)Cn2c(C)nc3ccccc32)/C(=N\O)CCC1 (centres undefined)	-	60	-	-	-	-	.
C[C@]12c3[nH]c4ccc(Cl)cc4c3CCN1C(=O)[C@@H](CC(=O)NCC13CC4CC(CC(C4)C1)C3)C[C@@H]2C(=O)N1CCOCC1	-	66.0	-	-	-	-	.
O=C(Nc1ccc(Oc2ccccc2)nc1)C1CCCCN1Cc1ccco1 (centres undefined)	-	65	-	-	-	76	68
COc1cc(CN2CCN(C(O)(c3ccccc3)c3ccccc3)CC2)cc(OC)c1OC	-	-	-	-	-	.	.
CS(=O)(=O)N1CCN(c2ccc(NC(=O)c3ccc(-c4ccc(Cl)cc4)o3)cc2)CC1	-	-	-	-	-	-	.
CCN(CC)c1ccc(/C=N/Nc2nc3ccccc3[nH]2)c(O)c1	-	58	-	-	-	74	40
C=CCNC(=S)N/N=C/c1cn(-c2ccccc2)nc1-c1ccc(OC)cc1	-	51	-	-	-	-	.

From PubChem
